Calb FLC: C. albicans growth modulation with fluconazole | C. albicans CaCi-2 (fluconazole-resistant clinical isolate) + fluconazole, Alamar Blue growth, 48 h | growth inhibition, % (no concentration beside the values) | hit rate 0.57% among 300,000 | AID 1979;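 active = growth inhibition above about 58% in most replicates, limit read from the data, passing the limit was not always enough; inconclusive = exactly half the replicates above a set limit; inactive = most replicates below a set limit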;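 also: all wells also contain fluconazole at 8 µg/ml as a sub-toxic cotreatment; 0% = median of DMSO wells and 100% = median of geldanamycin control wells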
Rin1-Abl PPI inh: inhibitors of human Rin1-Abl protein interaction. TR-FRET Rin1/Abl binding, biochemical. P00519+Q13671. AID 588664. inhibition, % at 7.35 µM. hit rate 0.4% among 360,000; in the data active = inhibition above about 5%, passing the limit was not always enough
Target sequence (P00519 whole entry, looked up): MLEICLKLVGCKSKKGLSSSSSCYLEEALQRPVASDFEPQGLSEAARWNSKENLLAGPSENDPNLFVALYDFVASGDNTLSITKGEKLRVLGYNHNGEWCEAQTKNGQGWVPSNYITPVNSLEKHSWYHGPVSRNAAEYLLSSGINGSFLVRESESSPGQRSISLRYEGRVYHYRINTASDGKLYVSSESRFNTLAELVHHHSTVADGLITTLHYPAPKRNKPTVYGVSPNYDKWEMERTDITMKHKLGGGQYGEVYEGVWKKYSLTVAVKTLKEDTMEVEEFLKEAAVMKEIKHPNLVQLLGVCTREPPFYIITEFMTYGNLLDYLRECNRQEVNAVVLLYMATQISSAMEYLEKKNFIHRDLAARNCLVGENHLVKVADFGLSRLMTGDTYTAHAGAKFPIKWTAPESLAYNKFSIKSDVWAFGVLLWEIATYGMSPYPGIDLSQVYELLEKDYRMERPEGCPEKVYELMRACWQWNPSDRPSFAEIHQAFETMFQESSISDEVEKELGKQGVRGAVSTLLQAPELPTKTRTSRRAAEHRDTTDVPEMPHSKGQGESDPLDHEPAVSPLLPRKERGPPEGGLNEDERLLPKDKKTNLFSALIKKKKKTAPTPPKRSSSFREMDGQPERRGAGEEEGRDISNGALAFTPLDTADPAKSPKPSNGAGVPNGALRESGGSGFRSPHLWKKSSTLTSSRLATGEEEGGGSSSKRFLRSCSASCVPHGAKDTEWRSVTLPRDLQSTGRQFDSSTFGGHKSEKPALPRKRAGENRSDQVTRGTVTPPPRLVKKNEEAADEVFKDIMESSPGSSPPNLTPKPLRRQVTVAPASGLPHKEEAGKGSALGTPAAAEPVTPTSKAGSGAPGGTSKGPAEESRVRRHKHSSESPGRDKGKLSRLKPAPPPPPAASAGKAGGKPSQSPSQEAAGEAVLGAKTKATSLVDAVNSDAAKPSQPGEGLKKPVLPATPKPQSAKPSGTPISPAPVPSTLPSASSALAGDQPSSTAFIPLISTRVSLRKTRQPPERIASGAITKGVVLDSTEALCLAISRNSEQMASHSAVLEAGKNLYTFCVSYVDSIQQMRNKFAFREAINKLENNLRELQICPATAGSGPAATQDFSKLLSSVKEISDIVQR
Target sequence (Q13671 whole entry, looked up): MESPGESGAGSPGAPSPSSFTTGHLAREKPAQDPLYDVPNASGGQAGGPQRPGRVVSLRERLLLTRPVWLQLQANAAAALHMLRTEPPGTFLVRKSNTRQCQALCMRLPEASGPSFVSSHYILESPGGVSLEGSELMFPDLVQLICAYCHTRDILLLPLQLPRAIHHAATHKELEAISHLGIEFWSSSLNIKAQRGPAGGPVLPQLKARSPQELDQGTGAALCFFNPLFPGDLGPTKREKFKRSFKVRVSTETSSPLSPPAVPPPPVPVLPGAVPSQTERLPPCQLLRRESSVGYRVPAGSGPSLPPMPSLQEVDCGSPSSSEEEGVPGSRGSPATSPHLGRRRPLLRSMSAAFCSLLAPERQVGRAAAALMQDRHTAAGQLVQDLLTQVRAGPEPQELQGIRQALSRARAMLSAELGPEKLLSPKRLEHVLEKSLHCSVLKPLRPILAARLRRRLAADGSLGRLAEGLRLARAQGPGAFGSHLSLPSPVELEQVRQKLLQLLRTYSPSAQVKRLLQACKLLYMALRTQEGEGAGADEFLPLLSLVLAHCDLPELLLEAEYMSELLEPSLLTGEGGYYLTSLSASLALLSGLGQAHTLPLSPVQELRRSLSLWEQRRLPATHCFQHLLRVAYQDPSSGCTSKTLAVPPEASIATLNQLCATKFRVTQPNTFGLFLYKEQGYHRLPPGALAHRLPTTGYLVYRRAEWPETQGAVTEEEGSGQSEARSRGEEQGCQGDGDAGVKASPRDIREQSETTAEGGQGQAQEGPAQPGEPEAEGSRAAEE
PfM18AAP inh-1: blocks P. falciparum M18 aspartyl aminopeptidase; AID 1822; inhibition, % at 7.35 µM; hit rate 1.2% among 290,000; recombinant PfM18AAP, H-Glu-NHMec fluorogenic cleavage;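 active = inhibition above the campaign mean inhibition over all tested compounds plus 3 SD, cut at about 28% in these data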;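 also: 0% = plate median of test compound wells and 100% = 2 mM ZnCl2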
CTSL1 counter-1: cathepsin L1 inhibition, PFM18AAP counter-screen; recombinant F. hepatica cathepsin L1, Z-Leu-Arg-MCA fluorescence; inhibition, % at 5.96 µM; hit rate 0.49% among 300,000; AID 1906;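 active = inhibition above the mean of all tested compounds plus 3 SD, set per screening campaign, cut at about 17% in these data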;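 also: 0% = plate median of test compound wells and 100% = 1 µM Z-Phe-Ala-diazomethylketone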
PfM18AAP inh-2: confirmation of Plasmodium falciparum M18 aspartyl aminopeptidase inhibitors | shares compounds with PfM18AAP inh-1 | recombinant PfM18AAP, H-Glu-NHMec fluorogenic cleavage | inhibition, % at 7.35 µM | hit rate 28% among 2,400 | AID 2170;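 active = mean inhibition over replicate wells above the hit cutoff set for the earlier primary screen, cut at about 29% in these data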;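 also: 0% = median of test compound wells and 100% = 2 mM ZnCl2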
CTSL1 counter-2: Cathepsin L (human) inhibition, confirmation. inhibition, % at 5.96 µM. 2,400 tested, under 10 active. shares compounds with PfM18AAP inh-1. purified cathepsin L1, Z-Leu-Arg-MCA fluorescence;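 active = average inhibition across replicates above the hit cutoff set in the earlier primary screen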;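 also: 0% = median of test compound wells and 100% = Z-Phe-Ala-diazomethylketone 1 µM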
An asterisk follows results filed as active; u = inconclusive; x = no result given. A selection: hits, their analogues and other compounds. The true share with any hit is near 2.1%.

SMILES	Calb FLC	Rin1-Abl PPI inh	PfM18AAP inh-1	CTSL1 counter-1	PfM18AAP inh-2	CTSL1 counter-2
O=C(NCC1CCCO1)C1CCCN(S(=O)(=O)c2ccc(Br)cc2)C1 (centres undefined)	-6	1	32*	4	-52	-1
O=C(CNS(=O)(=O)c1ccccc1)Nc1ccc(F)cc1F	1	-1	-1	0	x	x
COc1ccc(NC(=O)C2CCCN2S(=O)(=O)c2ccc3c(c2)C(C)(C)C(=O)N3C)cc1 (centres undefined)	x	1	x	x	x	x
COc1ccc(-n2nc([N+](=O)[O-])c(=NCCCN3CCCC3=O)n2O)cc1	0	-8	2	3	x	x
O=C(CN(C(=O)CNC(=O)c1cccs1)c1ccc(F)cc1)NC1CCCC1	-1	1	-7	2	x	x
CCOc1ccc(CCNC(=O)COC(=O)c2cc(OC)c(OC)cc2[N+](=O)[O-])cc1OCC	2	-5	x	5	x	x
O=C1CC(N2CCN(c3ccc(O)cc3)CC2)C(=O)N1c1ccc2c(c1)OCO2 (centres undefined)	0	-1	32*	6	-16	0
COc1ccc(N(CC(=O)NCCSc2ccccc2)S(=O)(=O)c2ccccc2)c(OC)c1	x	0	x	x	x	x
O=C(NNc1ccc(-c2csnn2)cc1)c1cc(Cl)cc(Cl)c1	-25	-3	0	2	x	x
CN(CC(=O)Nc1ccccc1Cl)C(=O)COC(=O)c1cc([N+](=O)[O-])ccc1N1CCOCC1	-1	-3	x	7	x	x
Cc1ccn2c(C(=O)NN=C3CCCCCCC3)c(C)nc2c1	36	-3	5	-2	x	x
Cc1ccc(O)c(N=CC2=C(O)c3ccccc3C2=O)c1	27	-5	71*	0	-15	5
O=C(NCC(=O)N1CCN(c2ccccc2O)CC1)c1ccco1	9	2	34*	-3	-29	-5
CCC1CCCCN1S(=O)(=O)c1ccc(NC(=O)c2snnc2C)cc1 (centres undefined)	5	1	-6	-12	x	x
Nc1cc(Cl)ccc1CN1C(=O)c2ccccc2C1=O	x	-1	x	x	x	x
O=c1c2ccccc2cnn1Cc1n[nH]c(=S)n1-c1ccc(F)cc1	12	0	36*	-2	-1	2
COC(=O)/C=c1\sc2ncnn2c1=O	x	1	38*	2	-30	-2
CCCCNC(=O)NC1(C(F)(F)F)Oc2ccccc2O1	-7	-4	81*	10	-26	-7
COC(=O)Cc1sc(-c2ccccn2)nc1-c1ccccc1	-3	-1	33*	3	24	0
CC1CCCCN1CCCNc1ccc(C(CC(N)=O)NC(=O)Cc2cccc3ccccc23)cc1[N+](=O)[O-] (centres undefined)	-5	-4	3	0	x	x
CCCCNC(=O)Oc1cc(CCl)on1	-16	x	0	-5	x	x
CC(=O)Nc1sc(C)c(C)c1C(=O)OCC(=O)N(C)C1CCS(=O)(=O)C1 (centres undefined)	7	-2	10	-1	x	x
Cc1nc2ncccn2c1-c1csc(Nc2ccc(O)cc2)n1	-10	-2	41*	x	43*	-2
Cc1c(C)n(Cc2ccccc2)c2ncnc(NN)c12	-7	3	34*	-4	-3	-10
C=CCn1c(-c2ccoc2)n[nH]c1=S	-13	-1	49*	-2	-20	-1
SMILES	Calb FLC	Rin1-Abl PPI inh	PfM18AAP inh-1	CTSL1 counter-1	PfM18AAP inh-2	CTSL1 counter-2
O=C(NCC1CCCO1)C(c1cccs1)N(Cc1cccs1)C(=O)Cn1nnc(-c2cccs2)n1 (centres undefined)	x	1	4	8	x	x
Cc1cc(C)cc(NC(=O)COC(=O)Cn2cnc3c2c(=O)n(C)c(=O)n3C)c1	x	-2	x	x	x	x
c1ccc(Nc2ccnc(Nc3ccccc3)n2)cc1	57	-2	0	0	x	x
COC(=O)C1=C(C)NC(=S)NC1c1ccc(-c2cc(Cl)ccc2Cl)o1 (centres undefined)	4	-2	36*	6	-55	9
COCCNC(=O)c1cc(-c2ccccc2)nn1Cc1cc(C)no1	x	-3	x	x	x	x
CCCn1c(N)c(C(=O)CN(C)CC(=O)Nc2ccccc2C(F)(F)F)c(=O)[nH]c1=O	x	0	x	x	x	x
O=C(NNc1ccc([N+](=O)[O-])cc1)C1CC1c1ccccc1 (centres undefined)	-22	-2	43*	5	15	3
O=C(O)c1ccc(NNC(=S)Nc2cc(C(F)(F)F)ccc2Cl)cc1	34	2	35*	-4	-30	-4
Cc1ccc(NC(=O)CN(C)C(=O)COC(=O)c2ccc(Cl)cc2O)cc1	x	4	x	x	x	x
Cc1ccc2ccccc2c1C(O)c1ncc(-c2ccccc2Cl)[nH]1 (centres undefined)	x	-3	x	x	x	x
Cc1cc(N(CN2CCCC2=O)C(=O)c2ccc(F)cc2)no1	2	-1	-4	-20	x	x
Cc1ccc(O)c(C=Nc2cc(C)ccc2O)c1	14	-1	32*	-2	37*	-2
O=C(COC(=O)COc1cccc(F)c1)NCCC1=CCCCC1	5	-1	-2	-10	x	x
COc1ccc(CC(=O)N/N=C(\C)c2ccc(Br)s2)cc1	-4	-1	x	0	x	x
CC(=O)Sc1nc(-c2ccccc2)[nH]c1S(=O)(=O)c1ccc(C)cc1	2	x	55*	5	5	-5
O=S(=O)(NNc1ccc(F)cc1F)c1cccc(Cl)c1	-18	1	36*	-1	-234	0
CC1CCN(C(=O)CSc2nc3[nH]ncc3c(=O)[nH]2)CC1	0	-1	33*	-3	-26	-7
CCC(C)c1ccc(NC(=S)N2CCN(C(=O)C3CCCO3)CC2)cc1 (centres undefined)	-13	3	0	-2	x	x
COc1ccc(Nc2n[nH]c(C)c2[N+](=O)[O-])cc1	-5	-3	0	-1	x	x
Cc1ccccc1NC(=S)C1=C(O)c2sccc2N(C)S1(=O)=O	-5	-1	33*	-1	-47	3
COc1cccc(NC(=O)NNC(=O)CCc2ccc(O)c(O)c2)c1	-28	3	73*	x	52*	1
COc1ccc(-c2oc(NC(=O)CSc3ncn[nH]3)c(C#N)c2-c2ccc(OC)cc2)cc1	0	2	73*	2	25	-3
NC(=S)NNc1cccc2cccnc12	48	-2	14	3	x	x
O=c1c2ccccc2cnn1Cc1n[nH]c(=S)n1-c1ccccc1Cl	5	1	38*	-2	6	1
C(=N\Nc1ccccn1)/c1c[nH]c2ccccc12	-2	1	21	1	x	x
SMILES	Calb FLC	Rin1-Abl PPI inh	PfM18AAP inh-1	CTSL1 counter-1	PfM18AAP inh-2	CTSL1 counter-2
N#Cc1c(/N=C/C=C/c2ccccc2)sc2c1CCCC2	2	-2	35*	3	-35	3
CC(=O)N1c2ccccc2Sc2ccccc21	-1	1	-9	x	x	x
O=C(NC(=S)Nc1ccccc1Cl)c1csnn1	48	-6	3	0	x	x
O=C(O)c1cccc2c1C(=O)N(Cc1ccccc1)C2	-1	1	-2	-2	x	x
O=C(COc1ccccc1)Nc1cccc(-c2nn[nH]n2)c1	-3	-1	4	1	x	x
NC(=S)Nc1cccc2cccnc12	25	-1	32*	2	1	2
Cc1c(NC(=O)CN2CCN(c3ccc(O)cc3)CC2)c(=O)n(-c2ccccc2)n1C	48	2	39*	10	-24	3

Screens deposited in PubChem BioAssay by several laboratories.
